TTR transcr act = TTR transcription activators in neuroblastoma reporter cells, primary screen, cell-based, luminescence, SH-SY5Y, TTR promoter Gaussia luciferase | 100% = recombinant luciferase protein wells | activation, % at 16.7 µM | hit rate 1.3% among 92,000 | AID 1117267, 2014;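 active means activation above the mean of all tested compounds plus 3 SD, cut at about 9.5% in these data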;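 further: cells exposed to compounds for one day before reading; 0% = median of all test compound wells on the plate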
HuH7 TTR inh = TTR promoter reporter inhibitors in hepatoma cells, counter-screen for TTR transcription activator project, cell-based, luminescence, HuH7 hepatoma | hit rate 4% among 1,100 | AID 1117279, 2014 | inhibition, % at 16.7 µM | shares compounds with TTR transcr act | HuH7 TTR promoter-Gaussia luciferase reporter;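 active means average inhibition above the solvent-only control wells' mean plus 3 SD, cut at about 15% in these data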;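 further: 0% = cells with DMSO only and 100% = cells with inhibitor control FD; inhibitors lower well luminescence so higher value means more inhibition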
TTR up confirm = TTR transcription activators, retest, confirmation, cell-based, luminescence, SH-SY5Y, triplicate | shares compounds with TTR transcr act | SHSY5Y TTR promoter Gaussia luciferase; 100% = purified Lucia enzyme wells, no cells | AID 1117280, 2014 | 1,100 tested, under 10 active | activation, % at 16.7 µM;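 active means mean activation above a set limit taken from the earlier primary screen, cut at about 11% in these data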;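 further: 0% = DMSO-treated cells and 100% = recombinant Lucia luciferase without cells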
* marks the source's active call; other numbers are inactive results. The sample as a whole holds a higher share of hits than the screen did.

SMILES	TTR transcr act	others
Cc1ccc2nc(SCC(=O)c3ccc(Cl)cc3)nc(=O)n2c1	2
Cc1ccc(NC(=S)N(C)N)cc1Cl	1
COc1ccc(-c2c3c(nc4sc5c(=O)[nH]c(C)nc5c24)CCC3)cc1	16*	HuH7 TTR inh=-6;TTR up confirm=-1
O=C1CCC[C@H]2C[C@H](NCc3ccc(F)cc3)CC[C@]23CCCN13	4
O=C(Nc1cccc(F)c1)c1cc(S(=O)(=O)N2CCC(C(=O)O)CC2)ccc1F	-1
CN1CCN(C(=S)NCCc2ccccc2)CC1	11*	HuH7 TTR inh=-14;TTR up confirm=-1
CC(C)(C)OC(=O)NC1CCN(c2nc(-c3ccc(Br)cc3)cs2)CC1	4
CC1(C)CC(=O)C=C(c2ccc(OC(F)(F)F)cc2)C1	12*	HuH7 TTR inh=-5;TTR up confirm=-1
CC(C)NCCOCCOc1ccc(Cl)cc1Br	0
O=c1c(Cl)c(Cl)cnn1Cc1nnc(-c2ccccc2Br)o1	-6
CC1(C)CC(=O)C2=C(C1)N=C1SCCC(=O)N1C2c1ccccc1 (stereo not drawn)	-1
C=CCc1ccc(OCCn2cccc2C=O)c(OC)c1	-4
CCOc1ccc(/C=N/NC(=O)Cc2cccs2)cc1	0
CCCS(=O)(=O)NC(=O)C1(C)CCN(C(=O)c2cccnc2Oc2ccccc2)C1 (stereo not drawn)	-2
O=C(c1ccc(F)cc1)c1cnc(Nc2ccccc2)s1	15*	HuH7 TTR inh=-5;TTR up confirm=0
COc1cc(OC)c2c(C)cc(=O)oc2c1C(CCN1CCN(c2ccccc2)CC1)c1ccc2c(c1)OCO2 (stereo not drawn)	-7
COc1ccccc1NC(=O)CSc1nc(=O)n2cc(C)ccc2n1	12*	HuH7 TTR inh=-15;TTR up confirm=2
Cc1cccc(C(=O)N[C@H]2CC[C@@]34CCCN3C(=O)CCC[C@H]4[C@H]2C)c1	0
CCN(CC)C(=O)O[C@H]1CC[C@@]23CCCN2C(=O)CCC[C@H]3[C@H]1C	1
C=CCN(C(=O)[C@@H](C1CC1)[C@@H](O)c1ccc2ccccc2c1)c1ccccc1	-2
CC1(c2nnnn2Cc2ccccc2)CCC(=O)N1Cc1ccc(F)cc1 (stereo not drawn)	2
CCCCCCCCN1C(=O)[C@@H](CC(=O)NCc2ccccc2)C[C@@]2(C(=O)OC)C1=C[C@H](C(C)C)O[C@@H]2C1CC1	3
COc1ccc(C(Nc2ccccn2)c2c(NC(=O)c3ccco3)sc(C)c2C)cc1OC (stereo not drawn)	7
CC(C)c1ccc(NC2CCCN(C(=O)CCN3CCCCC3=O)C2)cc1 (stereo not drawn)	0
COc1ccc(CN2C(=O)[C@]3(NCCc4c3[nH]c3ccc(OC)cc43)c3cc(F)ccc32)cc1	5
SMILES	TTR transcr act	others
Cn1nc(CC(=O)NC2CCCCCC2)c2ccccc2c1=O	1
O=C(COc1ccc(Cl)cc1Cl)c1ccc[nH]1	-1
COc1cccc(-c2cc(NC(C)=O)c3ncc(-c4ccc(OC)c(OC)c4)n3c2)c1	1
OCC1CCCN(C(=S)NCCc2ccccc2)C1 (stereo not drawn)	2
O=C(/C=C\N1CCOCC1)c1ccc(Br)cc1	12*	HuH7 TTR inh=-7;TTR up confirm=1
COc1cccc(C(C)(O)c2nc(-c3cccc(C(=O)O)c3)cs2)c1 (stereo not drawn)	2
CN1CCN(C2=C(Cl)C(=O)N(CCc3ccccc3)C2=O)CC1	5
O=[N+]([O-])c1ccc2nc(CNc3nc(N4CCOCC4)nc4c3ncn4-c3ccsc3)[nH]c2c1	2
COc1ccc(Br)cc1/C=N/Nc1ccccn1	4
CCCCOc1cccc2c(=O)n(CC(=O)Nc3ccc4c(c3)OCCO4)ccc12	5
Cc1ccc(N2CCN(C(=O)c3cc(COc4c(C)cccc4C)on3)CC2)c(C)c1	1
O=C(CN1C(=O)c2ccccc2S1(=O)=O)NCc1ccccc1	1
COc1ccc2cc3c(N)nn(C(=O)c4ccccc4[N+](=O)[O-])c3nc2c1	26*	HuH7 TTR inh=26*;TTR up confirm=-1
Cc1cc(C)c(CN2CCN(C(=O)CC[C@H]3O[C@@H](n4ccc(=O)[nH]c4=O)[C@H](O)[C@@H]3O)CC2)c(C)c1	-1
CCc1nnc(NC(=O)c2cccc(S(=O)(=O)N3CCN(C(C)=O)CC3)c2)s1	-1
N#Cc1cccc(Cn2ccc3ccc(-c4ccc5ccn(Cc6ccccc6)c5c4)cc32)c1	-1
Cc1cc(-c2ccccc2)nc(Oc2ccc(C(C)(C)C)cc2)c1S(C)(=O)=O	-2
CC(NC(=O)C1CCC1)c1ccc(Br)cc1 (stereo not drawn)	22*	HuH7 TTR inh=-11;TTR up confirm=0
COc1cccc(NC(=O)CN(C)C(=O)c2cc(S(=O)(=O)NCc3ccccc3)ccc2C)c1	32*	HuH7 TTR inh=-20;TTR up confirm=1
COc1cc(/C=C(/C#N)C(=O)NC(C)c2ccccc2)cc(OC)c1O (stereo not drawn)	0

Screening data: PubChem BioAssay, The Scripps Research Institute Molecular Screening Center
